According to PubChem BioAssay (NCATS):
Several values for one entry are separate records, joined by “and”; a condition that tells them apart may be missing. Identical values can stand only once. Results filed as inconclusive are left out. Activity calls are given as the source filed them. Unless noted, calls come from the whole dose curve; as a rule, active = well fitted curve in the direction sought with a large enough effect; inconclusive = small, poorly fitted or top-dose-only effect, or another doubt; inactive = no such curve, though single readings can be large; an effect the other way counts as inactive or inconclusive.

Tests used:
[1] = test system: MKL-2; test: qHTS assay to identify novel small-molecules to repurpose for Merkel cell carcinoma treatment (AID 1296009); details: MCC and control cell lines, CellTiter-Glo viability, 72 h; series mostly up to 46 µM; note: nearly all actives have a fitted effect of over 60% in size
Summary of the method: (§1)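 After compound transfer in DMSO, plates were kept 72 hr at 37 degree celsius. Luminescent ATP signal from CellTiter-Glo served as viability measure, normalized against DMSO and no-cell controls.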

[2] = test system: NIH3T3; test: as above; details: MCC and control cell lines, CellTiter-Glo viability, 72 h; at 44.8 µM (top of the series) unless noted
Summary of the method: as §1

[3] = test system: UISO; test: as above; details: MCC and control cell lines, CellTiter-Glo viability, 72 h; series mostly up to 46 µM
Summary of the method: as §1

[4] = test system: WaGa; test: as above; details: MCC and control cell lines, CellTiter-Glo viability, 72 h; series mostly up to 46 µM
Summary of the method: as §1

[5] = test system: C33A; test: Primary qHTS to identify gynecologic anti-cancer compounds using libraries of approved drugs and bioactive compounds (AID 1345084); details: Gynecologic cancer cell panel viability, ATPlite luminescence, 48 h; series mostly up to 57.5 µM; note: % is set by controls: 0 for no effect and ±100 for the full control effect; nearly all actives have a fitted effect of over 55% in size
Summary of the method: (§2)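 Cytotoxicity screen measuring ATP content by luciferase luminescence. Each compound is applied at five concentrations for 48 h at 37 C with 5% CO2.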

[6] = test system: CAOV3; test: as above; details: Gynecologic cancer cell panel viability, ATPlite luminescence, 48 h; series mostly up to 57.5 µM
Summary of the method: as §2

[7] = test system: CASKI; test: as above; details: Gynecologic cancer cell panel viability, ATPlite luminescence, 48 h; series mostly up to 57.5 µM
Summary of the method: as §2

[8] = test system: Es-2; test: as above; details: Gynecologic cancer cell panel viability, ATPlite luminescence, 48 h; series mostly up to 57.5 µM
Summary of the method: as §2

[9] = test system: HeLa; test: as above; details: Gynecologic cancer cell panel viability, ATPlite luminescence, 48 h; series mostly up to 57.5 µM
Summary of the method: as §2

[10] = test system: Hek293T; test: as above; details: Gynecologic cancer cell panel viability, ATPlite luminescence, 48 h, control line for the selectivity index; series mostly up to 57.5 µM
Summary of the method: as §2

[11] = test system: JEG-3; test: as above; details: Gynecologic cancer cell panel viability, ATPlite luminescence, 48 h; series mostly up to 57.5 µM
Summary of the method: as §2

[12] = test system: OV90; test: as above; details: Gynecologic cancer cell panel viability, ATPlite luminescence, 48 h; series mostly up to 57.5 µM
Summary of the method: as §2

[13] = test system: PA-1; test: as above; details: Gynecologic cancer cell panel viability, ATPlite luminescence, 48 h; series mostly up to 57.5 µM
Summary of the method: as §2

[14] = test system: SKOV3; test: as above; details: Gynecologic cancer cell panel viability, ATPlite luminescence, 48 h; series mostly up to 57.5 µM
Summary of the method: as §2

[15] = test system: Tov-21-G; test: as above; details: Gynecologic cancer cell panel viability, ATPlite luminescence, 48 h; series mostly up to 57.5 µM
Summary of the method: as §2

[16] = test system: Tov112D; test: as above; details: Gynecologic cancer cell panel viability, ATPlite luminescence, 48 h; series mostly up to 57.5 µM
Summary of the method: as §2

[17] = Drug repurposing screens with cells derived from glioblastoma tumor samples (AID 1345199); details: GBM patient neurospheres viability, ATP luminescence, 48 h; note: nearly all actives have a fitted effect of over 40% in size; note: potency is the fitted concentration of half-maximal effect; for activity, negative = cell killing: % is set by controls: 0 for no effect and ±100 for the full control effect
Summary of the method: (§3)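 Four patient lines of CD133+ GBM neurospheres were screened at several concentrations; hits were retested in those lines plus three slower-growing GBM lines, using 48-hour treatment and ATP-based viability.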

[18] = test system: astro; test: as above; details: viability, ATP luminescence, 48 h; series mostly up to 45.9 µM
Summary of the method: as §3

[19] = target: Nuclear receptor subfamily 1 group I member 2 (Rattus norvegicus) (UniProt Q9R1A7); test: qHTS assay for small molecule activators of the rat pregnane X receptor (rPXR) signaling pathway (AID 651751; call rule not given here; note: 0% is about no effect); details: rPXR reporter cells, luciferase (One-Glo), 24 h
Sequence of Nuclear receptor subfamily 1 group I member 2 (Rattus norvegicus) (Q9R1A7 whole entry, looked up): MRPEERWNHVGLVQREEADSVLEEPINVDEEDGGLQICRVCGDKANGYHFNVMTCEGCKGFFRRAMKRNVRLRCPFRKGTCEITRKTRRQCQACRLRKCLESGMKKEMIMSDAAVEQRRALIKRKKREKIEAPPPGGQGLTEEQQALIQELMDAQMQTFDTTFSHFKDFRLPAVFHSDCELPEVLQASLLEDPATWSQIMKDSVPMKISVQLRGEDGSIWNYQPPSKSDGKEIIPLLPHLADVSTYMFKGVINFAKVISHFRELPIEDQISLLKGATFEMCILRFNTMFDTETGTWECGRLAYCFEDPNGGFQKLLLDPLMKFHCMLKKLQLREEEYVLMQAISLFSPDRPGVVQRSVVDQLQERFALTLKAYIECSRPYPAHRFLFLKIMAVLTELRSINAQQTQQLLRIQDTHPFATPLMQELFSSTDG

[20] = at 45.9 µM (top of the series), tumour line B
[21] = at 45.9 µM (top of the series), tumour line D
[22] = at 46 µM (top of the series), tumour line A
[23] = at 46.1 µM (top of the series), tumour line C

O=C1O[C@H]([C@@H](O)CO)C(O)=C1O
inactive: Potency [1] | outcome [2] | Potency [3] | Potency [4] | Potency [5] | Potency [6] | Potency [7] | Potency [8] | Potency [9] | Potency [10] | Potency [11] | Potency [12] | Potency [13] | Potency [14] | Potency [15] | Potency [16] | activity, negative = cell killing [17, 20] -10.4% and -5.65% | activity, negative = cell killing [17, 21] -12.1% and -20.9% | activity, negative = cell killing [17, 22] -0.597% | activity, negative = cell killing [17, 23] -3.99% and -11% | Potency [18] | max response [19] 2.78% and -0.0955%

CO/N=C(\C(=O)N[C@@H]1C(=O)N2C(C(=O)O)=C(CSc3nc(=O)c(O)nn3C)CS[C@H]12)c1csc(N)n1
inactive: Potency [1] | outcome [2] | Potency [3] | Potency [4] | Potency [5] | Potency [6] | Potency [7] | Potency [8] | Potency [9] | Potency [10] | Potency [11] | Potency [12] | Potency [13] | Potency [14] | Potency [15] | Potency [16] | activity, negative = cell killing [17, 20] -2.24% | activity, negative = cell killing [17, 21] -10.7% | activity, negative = cell killing [17, 22] -24.8% | activity, negative = cell killing [17, 23] -11.4% | Potency [18]

O=c1cc[nH]c(=O)[nH]1
inactive: Potency [1] | outcome [2] | Potency [3] | Potency [4] | Potency [5] | Potency [6] | Potency [7] | Potency [8] | Potency [9] | Potency [10] | Potency [11] | Potency [12] | Potency [13] | Potency [14] | Potency [15] | Potency [16] | activity, negative = cell killing [17, 20] -1.25% | activity, negative = cell killing [17, 21] -13.5% | activity, negative = cell killing [17, 22] -25.6% | activity, negative = cell killing [17, 23] -13% | Potency [18]

CCCCOc1cc(C(=O)OCCN(CC)CC)ccc1N
active: Potency ([17]; tumour line A) 11.2 µM
inactive: Potency [1] | outcome [2] | Potency [3] | Potency [4] | Potency [5] | Potency [6] | Potency [7] | Potency [8] | Potency [9] | Potency [10] | Potency [11] | Potency [12] | Potency [13] | Potency [14] | Potency [15] | Potency [16] | activity, negative = cell killing ([17]; at 20 µM (top of the series), tumour line C) -6.35% | activity, negative = cell killing ([17]; at 21.2 µM (top of the series), tumour line B) -29.6% | Potency [18]

O=C(O)c1ccccc1O
inactive: Potency [1] | outcome [2] | Potency [3] | Potency [4] | Potency [5] | Potency [6] | Potency [7] | Potency [8] | Potency [9] | Potency [10] | Potency [11] | Potency [12] | Potency [13] | Potency [14] | Potency [15] | Potency [16] | activity, negative = cell killing [17, 20] -1.6% and -1.62% | activity, negative = cell killing [17, 21] -9.17% and -18.2% | activity, negative = cell killing [17, 22] -20.3% | activity, negative = cell killing [17, 23] -6.51% and 1.73% | Potency [18]

CCN(CC)CCNC(=O)c1cc(Cl)c(N)cc1OC
inactive: Potency [1] | outcome [2] | Potency [3] | Potency [4] | Potency [5] | Potency [6] | Potency [7] | Potency [8] | Potency [9] | Potency [10] | Potency [11] | Potency [12] | Potency [13] | Potency [14] | Potency [15] | Potency [16] | activity, negative = cell killing [17, 20] -15.5% | activity, negative = cell killing [17, 21] -19.3% | activity, negative = cell killing [17, 23] 6.62% | Potency [18]
